# Experimental data published in PubChem BioAssay.
# Test system: not listed separately
# Assay: probe aInhba binding on compound microarray – biochemical, small-molecule microarray, 635/667 nm fluorescence, primary screen (AID 1148);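 further: score merges 667nm spot fluorescence with signal-to-noise for antibody binding to printed compounds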
# Conditions: higher = more signal
row,Structure (SMILES),composite z-score
1,COC(=O)[C@@]1(Cc2ccccc2)[C@H]2c3cc(C(=O)N4CCCC4)n(C)c3C[C@H]2CN1C(=O)c1ccccc1,0.271
2,O=C1O[C@H](c2ccccc2)[C@H](c2ccccc2)N2[C@H]1[C@@H](C(=O)Nc1nc3ccccc3s1)[C@]1(C(=O)Nc3ccccc31)[C@H]2c1ccc(O)cc1,-0.0736
3,CCN(CC)c1ccc(N2CC=CC34O[C@@H]5C=CCCOC(=O)C5[C@H]3C(=O)N(CCCCCO)[C@@H]4C2=O)cc1 (some centres undefined),0.0173
4,COCCOC(=O)N1C(=O)[C@@]2(c3cc(C#CCC(C(=O)OC)C(=O)OC)ccc31)[C@H](c1ccc(O)cc1)N1[C@H](c3ccccc3)[C@H](c3ccccc3)OC(=O)[C@H]1[C@@H]2C(N)=O,0.215
5,NC(=O)NCC#Cc1ccc2c(c1)[C@]1(C(=O)N2)[C@H](C(=O)N2CCCCCCC2)[C@H]2C(=O)O[C@H](c3ccccc3)[C@H](c3ccccc3)N2[C@@H]1c1ccc(OCCO)cc1,0.563
6,CC(C)N1CC=CC23O[C@@H]4C=CCOC(=O)[C@@H]4[C@H]2C(=O)N(CCO)[C@@H]3C1=O (some centres undefined),-0.302
7,COc1ccc(CCNC(=O)[C@@]2(c3ccc([N+](=O)[O-])cc3)CC(=O)N(CC34CC5CC(CC(C5)C3)C4)[C@@H]2c2ccc(CO)cc2)cc1,0.327
8,COCCOC(=O)N1C(=O)[C@@]2(c3ccccc31)[C@H](C(=O)NC[C@H](O)c1ccccc1)[C@H]1C(=O)O[C@H](c3ccccc3)[C@H](c3ccccc3)N1[C@@H]2c1ccc(OCCO)cc1,0.0588
9,COc1ccc(C(O)C2C=CC3C(=O)NC(=O)C3N2Nc2ccccn2)cc1OCc1ccccc1 (centres undefined),-0.0256
10,COCCOC(=O)N1C(=O)[C@@]2(c3cc(C#CC4=CCCCC4)ccc31)[C@H](C(=O)NC[C@H](O)c1ccccc1)[C@H]1C(=O)O[C@H](c3ccccc3)[C@H](c3ccccc3)N1[C@@H]2c1ccc(O)cc1,0.221
11,COc1ccc([Si](C)(C)[C@@H]2[C@@H](CCn3cc([C@H](O)c4ccccc4)nn3)O[C@]3(C(=O)N(Cc4ccc(N5C(=O)c6cccc7cccc5c67)cc4)c4ccccc43)[C@H]2C)cc1,-0.0762
12,[N-]=[N+]=NCc1ccccc1C[C@]1(C(=O)O)N=C(c2ccc(OCCCO)cc2)O[C@H]1c1ccccc1CN=[N+]=[N-],0.0342
13,CC(C)NC(=O)[C@@H]1c2ccccc2C(=O)N(Cc2ccccc2)[C@H]1c1ccc(CO)cc1,0.0345
14,COCCOC(=O)N1C(=O)[C@@]2(c3cc(C#CCNC(N)=O)ccc31)[C@H](c1ccccc1OCCO)N1[C@H](c3ccccc3)[C@H](c3ccccc3)OC(=O)[C@H]1[C@@H]2C(N)=O,0.0422
15,O=C1C2C=CC(C(O)c3ccc(B(O)O)cc3)N(Nc3ccccc3)C2C(=O)N1c1ccccc1 (centres undefined),-0.0797
16,COC(=O)[C@@]1(Cc2ccc(F)cc2)[C@H]2c3cc(C(=O)N(C)C)n(CCc4ccccn4)c3C[C@H]2CN1C(=O)c1ccccc1,1.14
17,Cc1ccc(S[C@]2(C(=O)NC3CC3)CC(=O)N(Cc3ccccc3)[C@@H]2c2ccc(CO)cc2)cc1,-0.0762
18,O=C1C2C=CC(C(O)c3ccc(F)cc3)N(Nc3ccccc3)C2C(=O)N1c1ccccc1 (centres undefined),0.212
19,Cc1cc(C)c(C(O)C2C=CC3C(=O)N(C)C(=O)C3N2Nc2ccccc2)c(C)c1 (centres undefined),1.55
20,[N-]=[N+]=NCc1ccccc1C[C@]1(C(=O)NCCN2CCOCC2)N=C(c2ccc(OCCCO)cc2)O[C@H]1c1ccccc1N=[N+]=[N-],0.279
21,O=C(OCCF)C1=CCC(c2cccc(Cl)c2)O1 (centres undefined),-0.0468
22,[N-]=[N+]=NCc1ccccc1C[C@]1(C(=O)NCC(O)CO)N=C(c2ccc(OCCCO)cc2)O[C@H]1c1ccccc1N=[N+]=[N-] (some centres undefined),0.403
23,COCC1=C2[C@@H](CCc3ccccc3)OB(O)C[C@@H]2[C@@H]2C(=O)N(Cc3ccccc3)C(=O)[C@@H]2C1,-0.152
24,[N-]=[N+]=Nc1ccccc1[C@H]1OC(c2ccc(OCCCO)cc2)=N[C@@]1(CCS(=O)(=O)c1ccccc1)C(=O)O,0.0516

# Target: Torsin-1A (Homo sapiens) (UniProt O14656)
# Sequence (O14656 whole entry, looked up): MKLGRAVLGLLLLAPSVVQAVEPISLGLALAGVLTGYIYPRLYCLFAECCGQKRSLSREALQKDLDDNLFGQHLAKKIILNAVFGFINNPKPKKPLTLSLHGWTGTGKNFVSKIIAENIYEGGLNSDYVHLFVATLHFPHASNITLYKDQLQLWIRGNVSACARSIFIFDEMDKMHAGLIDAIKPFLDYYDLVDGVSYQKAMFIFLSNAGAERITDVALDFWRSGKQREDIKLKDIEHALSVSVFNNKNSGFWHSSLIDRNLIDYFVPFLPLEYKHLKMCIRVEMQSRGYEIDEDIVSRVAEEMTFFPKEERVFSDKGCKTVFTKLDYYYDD
# Assay: TOR1A wild-type binding on microarray – cell lysate, small-molecule microarray, lysate, 635/667 nm, primary screen (AID 1149)
# Conditions: COS7 hTOR1A-WT lysate, 635 nm fluorescence, higher = more signal
row,Structure (SMILES),composite z-score
1,COCC(=C=CC[C@@H](O)c1ccc(CO)o1)CCO,-0.117
2,CC(C)N1C(=O)c2ccccc2[C@@H](C(=O)NCCCN(C)C)[C@@H]1c1ccc(CO)cc1,-0.0795
3,C=C[C@@H](COC(C)=O)N(Cc1ccc([N+](=O)[O-])cc1)S(=O)(=O)c1ccc(Br)cc1,0.474
4,CC(C)C(=C=CC[C@@H](O)c1ccccc1OCCO)C[C@@H](O)c1ccccn1,0.276
5,C=CCNC(=O)[C@@H]1[C@H]2C(=O)O[C@H](c3ccccc3)[C@H](c3ccccc3)N2[C@H](c2ccc(O)cc2)[C@@]12C(=O)N(C(=O)OCCOC)c1ccccc12,0.677
6,CC(C)(C)OC(=O)CC[C@@]1(C(=O)NCCN2CCOCC2)N=C(c2ccc(OCCCO)cc2)O[C@@H]1c1ccccc1,0.388
7,N#Cc1ccc(NN2C(C(O)C3CCCCC3)C=CC3C(=O)N(c4ccccc4)C(=O)C32)cc1 (centres undefined),0.439
8,C=CCN1C(=O)[C@]2(O[C@H](CCO)[C@@H]([Si](C)(C)c3ccc(OC)cc3)[C@@H]2C)c2cc(NC(=O)[C@H](C)O)ccc21,0.725
9,O=C1O[C@H](c2ccccc2)[C@H](c2ccccc2)N2[C@H]1[C@@H](C(=O)N1CCN(c3ncccn3)CC1)[C@]1(C(=O)Nc3ccccc31)[C@H]2c1ccc(OCCO)cc1,1.43
10,O=C1OCCC/C=C\[C@H]2OC34C=CCN(Cn5nnc6ccccc65)C(=O)[C@H]3N(CCCCCO)C(=O)[C@@H]4C12 (some centres undefined),-2.35
11,COc1cc2c(cc1OC)CN(C(=O)[C@@H]1[C@H]3C(=O)O[C@H](c4ccccc4)[C@H](c4ccccc4)N3[C@H](c3ccccc3OCCO)[C@@]13C(=O)Nc1ccc(C#CCNC(N)=O)cc13)CC2,0.593
12,COC(=O)[C@@]1(Cc2ccccc2)[C@H]2c3cc(C(=O)N4CCCC4)n(C)c3C[C@H]2CN1C(=O)c1ccccc1,-0.212
13,O=C1O[C@H](c2ccccc2)[C@H](c2ccccc2)N2[C@H]1[C@@H](C(=O)Nc1nc3ccccc3s1)[C@]1(C(=O)Nc3ccccc31)[C@H]2c1ccc(O)cc1,-0.0245
14,CCN(CC)c1ccc(N2CC=CC34O[C@@H]5C=CCCOC(=O)C5[C@H]3C(=O)N(CCCCCO)[C@@H]4C2=O)cc1 (some centres undefined),0.846
15,COCCOC(=O)N1C(=O)[C@@]2(c3cc(C#CCC(C(=O)OC)C(=O)OC)ccc31)[C@H](c1ccc(O)cc1)N1[C@H](c3ccccc3)[C@H](c3ccccc3)OC(=O)[C@H]1[C@@H]2C(N)=O,1.61
16,NC(=O)NCC#Cc1ccc2c(c1)[C@]1(C(=O)N2)[C@H](C(=O)N2CCCCCCC2)[C@H]2C(=O)O[C@H](c3ccccc3)[C@H](c3ccccc3)N2[C@@H]1c1ccc(OCCO)cc1,0.92
17,CC(C)N1CC=CC23O[C@@H]4C=CCOC(=O)[C@@H]4[C@H]2C(=O)N(CCO)[C@@H]3C1=O (some centres undefined),-2.5
18,COc1ccc(CCNC(=O)[C@@]2(c3ccc([N+](=O)[O-])cc3)CC(=O)N(CC34CC5CC(CC(C5)C3)C4)[C@@H]2c2ccc(CO)cc2)cc1,0.246

row,Structure (SMILES),composite z-score
1,COCCOC(=O)N1C(=O)[C@@]2(c3ccccc31)[C@H](C(=O)NC[C@H](O)c1ccccc1)[C@H]1C(=O)O[C@H](c3ccccc3)[C@H](c3ccccc3)N1[C@@H]2c1ccc(OCCO)cc1,0.646
2,COc1ccc(C(O)C2C=CC3C(=O)NC(=O)C3N2Nc2ccccn2)cc1OCc1ccccc1 (centres undefined),-0.209
3,COCCOC(=O)N1C(=O)[C@@]2(c3cc(C#CC4=CCCCC4)ccc31)[C@H](C(=O)NC[C@H](O)c1ccccc1)[C@H]1C(=O)O[C@H](c3ccccc3)[C@H](c3ccccc3)N1[C@@H]2c1ccc(O)cc1,0.838
4,COc1ccc([Si](C)(C)[C@@H]2[C@@H](CCn3cc([C@H](O)c4ccccc4)nn3)O[C@]3(C(=O)N(Cc4ccc(N5C(=O)c6cccc7cccc5c67)cc4)c4ccccc43)[C@H]2C)cc1,-0.0204
5,[N-]=[N+]=NCc1ccccc1C[C@]1(C(=O)O)N=C(c2ccc(OCCCO)cc2)O[C@H]1c1ccccc1CN=[N+]=[N-],0.171
6,CC(C)NC(=O)[C@@H]1c2ccccc2C(=O)N(Cc2ccccc2)[C@H]1c1ccc(CO)cc1,-0.124
7,COCCOC(=O)N1C(=O)[C@@]2(c3cc(C#CCNC(N)=O)ccc31)[C@H](c1ccccc1OCCO)N1[C@H](c3ccccc3)[C@H](c3ccccc3)OC(=O)[C@H]1[C@@H]2C(N)=O,0.198
8,O=C1C2C=CC(C(O)c3ccc(B(O)O)cc3)N(Nc3ccccc3)C2C(=O)N1c1ccccc1 (centres undefined),-0.138
9,COC(=O)[C@@]1(Cc2ccc(F)cc2)[C@H]2c3cc(C(=O)N(C)C)n(CCc4ccccn4)c3C[C@H]2CN1C(=O)c1ccccc1,1.23
10,Cc1ccc(S[C@]2(C(=O)NC3CC3)CC(=O)N(Cc3ccccc3)[C@@H]2c2ccc(CO)cc2)cc1,-0.559
11,O=C1C2C=CC(C(O)c3ccc(F)cc3)N(Nc3ccccc3)C2C(=O)N1c1ccccc1 (centres undefined),0.171
12,Cc1cc(C)c(C(O)C2C=CC3C(=O)N(C)C(=O)C3N2Nc2ccccc2)c(C)c1 (centres undefined),0.405
13,[N-]=[N+]=NCc1ccccc1C[C@]1(C(=O)NCCN2CCOCC2)N=C(c2ccc(OCCCO)cc2)O[C@H]1c1ccccc1N=[N+]=[N-],0.304
14,O=C(OCCF)C1=CCC(c2cccc(Cl)c2)O1 (centres undefined),1.09
15,[N-]=[N+]=NCc1ccccc1C[C@]1(C(=O)NCC(O)CO)N=C(c2ccc(OCCCO)cc2)O[C@H]1c1ccccc1N=[N+]=[N-] (some centres undefined),0.26
16,COCC1=C2[C@@H](CCc3ccccc3)OB(O)C[C@@H]2[C@@H]2C(=O)N(Cc3ccccc3)C(=O)[C@@H]2C1,-0.427
17,[N-]=[N+]=Nc1ccccc1[C@H]1OC(c2ccc(OCCCO)cc2)=N[C@@]1(CCS(=O)(=O)c1ccccc1)C(=O)O,-0.363
